This is part of a sample that, as a whole, favours compounds with a hit. Of some 83,000 tested, about 20% had one in any assay.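 Negative percent growth values reflect cell death: -40 means 40% of the cells present at the start died, and -100 means all died.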 A number with no mark means an inactive call. The source made the active and inactive calls. How the source made its calls: active means growth percent below 10; inactive means the rest.
test system: MDA-MB-468 breast; test: NCI-60 one-dose screen, 48 h (100 = growth as untreated, 0 = no growth, -100 = all killed); details: 10 µM unless noted

Compound | growth
NC(N)=Nc1ccc(Oc2ccc(Nc3ccc(Cl)c(C(F)(F)F)c3)cc2)cc1 | 22.2%
O=C(N/N=C/[C@@H](O)[C@H](O)[C@H](O)CO)c1ccc(NC(=O)c2cccnc2)cc1 | 101%
CN(CCO)c1ccc(N2Cc3ccccc3OC3=C2C(=O)c2c(O)ccc(O)c2C3=O)cn1 | -64.7% (active)
CCOc1ccc(-c2nonc2NC(=O)c2cccc(C)c2)cc1OCC | 2.82% (active)
c1ccc2c(N=NSc3ncnc4nc[nH]c34)c3ccccc3nc2c1 | -55.1% (active)

— PubChem BioAssay (NCI)
